# Results as given in ChEMBL document CHEMBL3433997, “St. Jude Leishmania screening dataset” (2016).
# Biological target: Hexose transporter 1 (Plasmodium falciparum) (UniProt O97467)
# Assay: ST_JUDE_LEISH: Cytotoxicity at 2uM final concentration against transgenic Leishmania Mexicana promastigotes LmPfHT that are glucose transport deficient and complemented with the Plasmodium falciparum hexose transporter. Activity is measured by DNA content using SYBR green in vitro
# Assay type: functional
row,SMILES,inhibition [%]
1,CCCn1c(Sc2ccc(C#N)c([N+](=O)[O-])c2)nnc1-c1cc(OC)cc(OC)c1,4.36
2,CCOc1ccc2[nH]c(C)cc(=NN=Cc3ccccc3F)c2c1,4.47
3,COc1ccc(-c2nnc(Sc3ccc(C#N)c([N+](=O)[O-])c3)n2CCC(C)C)cc1,5.04
4,CC(C)CNCc1ccc(-c2ccc(CN(CCCN3CCN(C)CC3)C(=O)CCC3CCCC3)cc2)cc1,52
5,CN(C)CCNCc1cccc(-c2ccc3c(Nc4cc(O)c(Cl)cc4F)ccnc3c2)c1,5.09
6,CCCCCCN1CCCN(Cc2ccc(C(=O)Nc3ccc(CCC)cc3)cc2)CC1,7.71
7,O=[N+]([O-])c1cccc(CNC2CCN(Cc3ccc(Cl)c(Cl)c3)CC2)c1,4.47
8,COc1ccc2nccc(N3CCC(NCCNS(=O)(=O)c4ccc5c(c4)NC(=O)CS5)C3)c2n1 (stereo not given),-1.18
9,COc1cccc2[nH]c(NCCCNCc3cc(Br)cc(Br)c3)nc12,1.26
10,O=C(/C=C/c1ccc(Cl)c(Cl)c1)NCCCCCN1CCCN(C(=S)Nc2ccc(Cl)cc2)CC1,1.56
11,CCCNCc1ccc(-c2ccc(CN(CCOC)C(=O)c3ccc([N+](=O)[O-])c(C)c3)cc2)nc1,1.8
12,CCCCCc1cc(OC(C)=O)c2c(c1)OC(C)(C)C=C2C1=CCN(Cc2ccccc2)CC1,1.45
13,CCOC(=O)c1cc(C(=O)OC)c2ccccn12,0.87
14,NC1CCN(c2nc(NCCCc3ccc(O)cc3)nc(NCc3ccccc3-c3ccc(C(F)(F)F)cc3)n2)CC1,2.87
15,CC(C)C[C@H](NC(=O)c1ccc(OCCN2CCOCC2)cc1)C(=O)N[C@H](/C=N/N(C)C(=O)c1ccccc1)CCc1ccccc1,8.34
16,CC1(C)NC(N)=NC(=N)N1OCCSc1ccccc1,3.7
17,Cc1cc(N[C@@H](Cc2ccccc2)C(=O)NCc2cccc(F)c2)nc(NCCc2cccnc2)n1,12.9
18,O=C(Nc1cccc(-c2nn3ccccc3c2-c2ccnc(Nc3cccc(F)c3)n2)c1)C1CCCCC1,2.83
19,N#CC1(c2ccccc2)CCN(c2nc(NCCCN3CCCC3=O)nc(N3CCCC4CCCCC43)n2)CC1 (stereo not given),2.3
20,O=C(/C=C/c1ccc([N+](=O)[O-])cc1)N1CCC(NS(=O)(=O)c2ccc(F)cc2)CC1,3.96

row,SMILES,inhibition [%]
1,CCN(CC)CCN(CCN(CC)CC)c1ccc2c(c1)Sc1c(Cl)ccc(Cl)c1S2,6.29
2,O=c1cc(NCCCNCc2cccc(C(F)(F)F)c2Cl)[nH]c2ccccc12,3.63
3,Cc1cccc(N2C(N)=NC(N)=NC2(C)C)c1C,1.41
4,N#Cc1ccc(/C=C/C(=O)NCCCCCN2CCCN(C(=O)Nc3ccc(Cl)c(C(F)(F)F)c3)CC2)cc1,1.14
5,CCOc1cc(C)ccc1C1CCN(CCCCNC(=O)c2ccc(-c3ccc(C(F)(F)F)cn3)cc2)CC1,9.74
6,COc1ccc(Nc2nccc(N3CCC(NC(=O)Nc4cccc(OC)c4)C3)n2)cc1 (stereo not given),0.74
7,CN(C)CCCNCc1ccc(-c2ccc(C(F)(F)F)cc2)cc1,4.5
8,Cc1[nH]c(C)c(-c2ccc(CCc3cccc(C(F)(F)F)c3)nc2)c(=O)c1Cl,2.18
9,COc1cccc(NC(=O)NC2CCN(CCCCCNC(=O)/C=C/c3ccc(Cl)c(Cl)c3)CC2)c1,0.47
10,COc1ccc2nccc([C@@H](O)CN3CCC(NC(=O)C(=Cc4ccc(C#N)cc4)c4ccc(-c5ccccc5)cc4)CC3)c2c1,0.19
11,CC(=O)c1cccc2cc(C(=O)NC3CCC(CCN4CCc5ccc(C#N)cc5C4)CC3)[nH]c12 (stereo not given),2
12,CC(C)(CNCc1cc(Cl)cc(Cl)c1)c1nc(-c2ccnc(N)n2)c(-c2ccc(Cl)c(O)c2)[nH]1,0.95
13,NC(=O)c1cccc(Nc2nccc(Nc3ccc(Oc4ccc5ccccc5c4)cc3)n2)c1,4.45
14,COc1ccc2ncc(C#N)c(CCN3C4CCC3CC(NCc3ccc5c(n3)NC(=O)CS5)C4)c2c1 (stereo not given),4.33
15,CCN(CCCN1CCCCC1)c1cc(C)nc(Nc2ccc(OC)cc2)n1,-1.06
16,CC(Cc1ccc(NC(=O)c2ccc(CNCCc3ccccc3)cc2)cc1)NCCc1cccc(Cl)c1 (stereo not given),36
17,CCc1c[nH]c2c(N(c3ccccc3)S(C)(=O)=O)cc(C(=O)N[C@@H](Cc3ccccc3)[C@H](O)CNCc3cccc(C(F)(F)F)c3)cc12,1.54
18,CCn1cc(-c2cc(C(=O)Nc3ccc(OC)cc3C)c3ccccc3n2)c(C)n1,4.56
19,CO/C(=C\C=C\c1cc2cc(Cl)c(Cl)cc2[nH]1)C(=O)NC1CC(C)N(C)C(C)C1 (stereo not given),-0.97
20,C(=NN=c1cc[nH]c2ccccc12)c1ccncc1,4.32

# Biological target: Glucose transporter (Leishmania mexicana) (UniProt O61059)
# Assay: ST_JUDE_LEISH: Cytotoxicity at 2uM final concentration against transgenic Leishmania Mexicana promastigotes LmGT2 that are glucose transport deficient and complemented with the L. Mexicana glucose transporter 2. Activity is measured by DNA content using SYBR green in vitro
# Assay type: functional
row,SMILES,inhibition [%]
1,CCCn1c(Sc2ccc(C#N)c([N+](=O)[O-])c2)nnc1-c1cc(OC)cc(OC)c1,1.24
2,CCOc1ccc2[nH]c(C)cc(=NN=Cc3ccccc3F)c2c1,3.86
3,COc1ccc(-c2nnc(Sc3ccc(C#N)c([N+](=O)[O-])c3)n2CCC(C)C)cc1,-0.81
4,CC(C)CNCc1ccc(-c2ccc(CN(CCCN3CCN(C)CC3)C(=O)CCC3CCCC3)cc2)cc1,3.97
5,CN(C)CCNCc1cccc(-c2ccc3c(Nc4cc(O)c(Cl)cc4F)ccnc3c2)c1,3.04
6,CCCCCCN1CCCN(Cc2ccc(C(=O)Nc3ccc(CCC)cc3)cc2)CC1,7.37
7,O=[N+]([O-])c1cccc(CNC2CCN(Cc3ccc(Cl)c(Cl)c3)CC2)c1,7.35
8,COc1ccc2nccc(N3CCC(NCCNS(=O)(=O)c4ccc5c(c4)NC(=O)CS5)C3)c2n1 (stereo not given),-2.22
9,COc1cccc2[nH]c(NCCCNCc3cc(Br)cc(Br)c3)nc12,2.63
10,O=C(/C=C/c1ccc(Cl)c(Cl)c1)NCCCCCN1CCCN(C(=S)Nc2ccc(Cl)cc2)CC1,1.57
11,CCCNCc1ccc(-c2ccc(CN(CCOC)C(=O)c3ccc([N+](=O)[O-])c(C)c3)cc2)nc1,1.19
12,CCCCCc1cc(OC(C)=O)c2c(c1)OC(C)(C)C=C2C1=CCN(Cc2ccccc2)CC1,-1.92
13,CCOC(=O)c1cc(C(=O)OC)c2ccccn12,1.34
14,NC1CCN(c2nc(NCCCc3ccc(O)cc3)nc(NCc3ccccc3-c3ccc(C(F)(F)F)cc3)n2)CC1,3.83
15,CC(C)C[C@H](NC(=O)c1ccc(OCCN2CCOCC2)cc1)C(=O)N[C@H](/C=N/N(C)C(=O)c1ccccc1)CCc1ccccc1,2.75
16,CC1(C)NC(N)=NC(=N)N1OCCSc1ccccc1,3.37
17,Cc1cc(N[C@@H](Cc2ccccc2)C(=O)NCc2cccc(F)c2)nc(NCCc2cccnc2)n1,12.3
18,O=C(Nc1cccc(-c2nn3ccccc3c2-c2ccnc(Nc3cccc(F)c3)n2)c1)C1CCCCC1,-1.4
19,N#CC1(c2ccccc2)CCN(c2nc(NCCCN3CCCC3=O)nc(N3CCCC4CCCCC43)n2)CC1 (stereo not given),-0.55
20,O=C(/C=C/c1ccc([N+](=O)[O-])cc1)N1CCC(NS(=O)(=O)c2ccc(F)cc2)CC1,7.08

row,SMILES,inhibition [%]
1,CCN(CC)CCN(CCN(CC)CC)c1ccc2c(c1)Sc1c(Cl)ccc(Cl)c1S2,3.91
2,O=c1cc(NCCCNCc2cccc(C(F)(F)F)c2Cl)[nH]c2ccccc12,2.75
3,Cc1cccc(N2C(N)=NC(N)=NC2(C)C)c1C,1.09
4,N#Cc1ccc(/C=C/C(=O)NCCCCCN2CCCN(C(=O)Nc3ccc(Cl)c(C(F)(F)F)c3)CC2)cc1,1.57
5,CCOc1cc(C)ccc1C1CCN(CCCCNC(=O)c2ccc(-c3ccc(C(F)(F)F)cn3)cc2)CC1,7.82
6,COc1ccc(Nc2nccc(N3CCC(NC(=O)Nc4cccc(OC)c4)C3)n2)cc1 (stereo not given),0.51
7,CN(C)CCCNCc1ccc(-c2ccc(C(F)(F)F)cc2)cc1,4.81
8,Cc1[nH]c(C)c(-c2ccc(CCc3cccc(C(F)(F)F)c3)nc2)c(=O)c1Cl,0.88
9,COc1cccc(NC(=O)NC2CCN(CCCCCNC(=O)/C=C/c3ccc(Cl)c(Cl)c3)CC2)c1,3.52
10,COc1ccc2nccc([C@@H](O)CN3CCC(NC(=O)C(=Cc4ccc(C#N)cc4)c4ccc(-c5ccccc5)cc4)CC3)c2c1,-0.89
11,CC(=O)c1cccc2cc(C(=O)NC3CCC(CCN4CCc5ccc(C#N)cc5C4)CC3)[nH]c12 (stereo not given),-0.27
12,CC(C)(CNCc1cc(Cl)cc(Cl)c1)c1nc(-c2ccnc(N)n2)c(-c2ccc(Cl)c(O)c2)[nH]1,2.11
13,NC(=O)c1cccc(Nc2nccc(Nc3ccc(Oc4ccc5ccccc5c4)cc3)n2)c1,0.97
14,COc1ccc2ncc(C#N)c(CCN3C4CCC3CC(NCc3ccc5c(n3)NC(=O)CS5)C4)c2c1 (stereo not given),1.45
15,CCN(CCCN1CCCCC1)c1cc(C)nc(Nc2ccc(OC)cc2)n1,-1.02
16,CC(Cc1ccc(NC(=O)c2ccc(CNCCc3ccccc3)cc2)cc1)NCCc1cccc(Cl)c1 (stereo not given),4.52
17,CCc1c[nH]c2c(N(c3ccccc3)S(C)(=O)=O)cc(C(=O)N[C@@H](Cc3ccccc3)[C@H](O)CNCc3cccc(C(F)(F)F)c3)cc12,-2.38
18,CCn1cc(-c2cc(C(=O)Nc3ccc(OC)cc3C)c3ccccc3n2)c(C)n1,3.97
19,CO/C(=C\C=C\c1cc2cc(Cl)c(Cl)cc2[nH]1)C(=O)NC1CC(C)N(C)C(C)C1 (stereo not given),-1.43
20,C(=NN=c1cc[nH]c2ccccc12)c1ccncc1,3.95
